The full ranking holds about 81,000 sequences; the median of “one-hybrid fitness for binding parS DNA” is about -0.17, and the highest 2% start at about 0.51. For the sample, the highest values were picked, then their nearest neighbours and some sequences at random.

To fix the notation:
B1: Caulobacter ParB omega fusion; a variant is named by its letters at X, in order, B8GW30 (parent)
chain: MESVVVGEPGMSEGRRGLGRGLSALLGEVDAAPAQAPGEQLGGSREAPIEILQRNPDQPRRTFREEDLEDLSNSIREKGVLQPILVRPSPDTAGEYQIVAGERAWRAAQRAGLKTVPIMVRELDDLAVLEIGIIENVQRADLNVLEEALSYKVLMEKFERTQENIAQTIGKSXSHVANXMRLLXLPDEVQSYLVSGELTAXHARAIAAAADPVALAKQIIEGGLSVRETEALARKAPNLSAGKSKGGRPPRVKDTDTQALESDLSSVLGLDVSIDHRGSTGTLTITYATLEQLDDLCNRLTRGI

The variants in the experiment derive from B1. Put plainly: one-hybrid fitness for binding parS DNA (scaled: cognate 1, non-cognate 0); higher = stronger binding. The conditions noted are these: with parS DNA site. Put shortly:
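The reporter was HIS3, with the binding site 19 bp from the promoter, in E. coli USO used for bacterial one-hybrid selection of Caulobacter ParB libraries with four specificity codons randomised. Growth was on M9 lacking histidine, with 0.1 mM IPTG and 5 mM 3-AT, for 48 hours at 37°C. Illumina sequencing covered plasmids before and after selection; three replicate libraries were pooled and variants with under 10 reads dropped. A fitness score is the log change in variant-to-wild-type read ratio, rescaled to the cognate and non-cognate references.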
As to GTAW, the “one-hybrid fitness for binding parS DNA” value is ≤ 0.2.

With LGVR, the “one-hybrid fitness for binding parS DNA” value is ≤ 0.2. As for PMST, the figure is ≤ 0.2; as for LAKV, ≤ 0.2; as for PYNM, ≤ 0.2. As for TKAL, the figure is ≤ 0.2; as for PHQS, ≤ 0.2; as for QTGN, ≤ 0.2. With NQIG, the “one-hybrid fitness for binding parS DNA” value was ≤ 0.2. In the case of LHGR, the “one-hybrid fitness for binding parS DNA” value is ≤ 0.2.

Consider WVYT, for which the “one-hybrid fitness for binding parS DNA” value was ≤ 0.2. For VPRP, the “one-hybrid fitness for binding parS DNA” value is ≤ 0.2.

For RNRG, the “one-hybrid fitness for binding parS DNA” value was 0.94. For RNRY, the “one-hybrid fitness for binding parS DNA” value is 0.503. For the variant RNRK, the “one-hybrid fitness for binding parS DNA” value was ≤ 0.2.

With FALT, the “one-hybrid fitness for binding parS DNA” value is ≤ 0.2. With KIQT, the “one-hybrid fitness for binding parS DNA” value was ≤ 0.2. As for TSHI, the figure is ≤ 0.2; as for RVVC, 0.914; as for RVKF, 0.355. RVVR: the “one-hybrid fitness for binding parS DNA” value is ≤ 0.2. Take RVVQ: the “one-hybrid fitness for binding parS DNA” value was ≤ 0.2. Take RVKC: the “one-hybrid fitness for binding parS DNA” value came out at 0.813. Take RVKR: the “one-hybrid fitness for binding parS DNA” value is ≤ 0.2. As for DKVG, the “one-hybrid fitness for binding parS DNA” value is ≤ 0.2. QKKI: the “one-hybrid fitness for binding parS DNA” value is ≤ 0.2. HVMR: the “one-hybrid fitness for binding parS DNA” value is ≤ 0.2. As to RPES, the “one-hybrid fitness for binding parS DNA” value was ≤ 0.2. On to RFEN, for which the “one-hybrid fitness for binding parS DNA” value came out at 0.342. As for RCEP, the figure is ≤ 0.2; as for RCES, 1.02; as for RFEP, ≤ 0.2. On to RFES, for which the “one-hybrid fitness for binding parS DNA” value turned out to be 0.881.

Take RAES: the “one-hybrid fitness for binding parS DNA” value is 0.948. As for RLEH, the figure is 0.228; as for RLES, 1. As for RLEP, the “one-hybrid fitness for binding parS DNA” value was ≤ 0.2. In the case of RAED, the “one-hybrid fitness for binding parS DNA” value is ≤ 0.2. With RAEN, the “one-hybrid fitness for binding parS DNA” value is 0.337. SMRL: the “one-hybrid fitness for binding parS DNA” value is ≤ 0.2. HSNG: the “one-hybrid fitness for binding parS DNA” value is ≤ 0.2.

For IHDA, the “one-hybrid fitness for binding parS DNA” value was ≤ 0.2. For the variant GPGK, the “one-hybrid fitness for binding parS DNA” value was ≤ 0.2.

On to LPNM, for which the “one-hybrid fitness for binding parS DNA” value is ≤ 0.2. With LTRT, the “one-hybrid fitness for binding parS DNA” value was ≤ 0.2.

Consider GAAR, for which the “one-hybrid fitness for binding parS DNA” value is ≤ 0.2. Consider NIPL, for which the “one-hybrid fitness for binding parS DNA” value was ≤ 0.2.

Turning to RREN, the “one-hybrid fitness for binding parS DNA” value came out at 0.3. As for RHED, the “one-hybrid fitness for binding parS DNA” value is ≤ 0.2. Take RRED: the “one-hybrid fitness for binding parS DNA” value was ≤ 0.2. As for RSEH, the figure is ≤ 0.2; as for RHES, 0.962. As for RGED, the figure is ≤ 0.2. For the variant RHEN, the “one-hybrid fitness for binding parS DNA” value came to 0.369. As to RSES, the “one-hybrid fitness for binding parS DNA” value was 0.902.

As for RGEN, the “one-hybrid fitness for binding parS DNA” value was ≤ 0.2. As for RSEP, the “one-hybrid fitness for binding parS DNA” value was ≤ 0.2.

Take RRES: the “one-hybrid fitness for binding parS DNA” value is 0.752. RGES: the “one-hybrid fitness for binding parS DNA” value amounted to 0.554. For TVWR, the “one-hybrid fitness for binding parS DNA” value was ≤ 0.2. ANGP: the “one-hybrid fitness for binding parS DNA” value was ≤ 0.2. As to NLAR, the “one-hybrid fitness for binding parS DNA” value was ≤ 0.2.

Turning to SREP, the “one-hybrid fitness for binding parS DNA” value is ≤ 0.2. Regarding GNAS, the “one-hybrid fitness for binding parS DNA” value is ≤ 0.2. Consider RMES, for which the “one-hybrid fitness for binding parS DNA” value amounted to 0.956.

For the variant RIES, the “one-hybrid fitness for binding parS DNA” value stood at 0.93. As to RTED, the “one-hybrid fitness for binding parS DNA” value was ≤ 0.2.

For RTEH, the “one-hybrid fitness for binding parS DNA” value was found to be 0.208. As for RMEP, the figure is ≤ 0.2; as for RMED, ≤ 0.2; as for RKEP, ≤ 0.2. Consider RKES, for which the “one-hybrid fitness for binding parS DNA” value is 0.899.

Turning to RIEN, the “one-hybrid fitness for binding parS DNA” value was 0.279. RIEP: the “one-hybrid fitness for binding parS DNA” value was ≤ 0.2. With RKEN, the “one-hybrid fitness for binding parS DNA” value was 0.351.

For the variant RTES, the “one-hybrid fitness for binding parS DNA” value came out at 0.985. SVCD: the “one-hybrid fitness for binding parS DNA” value is ≤ 0.2. For the variant VPCS, the “one-hybrid fitness for binding parS DNA” value was ≤ 0.2.

QSKG: the “one-hybrid fitness for binding parS DNA” value was ≤ 0.2. For the variant MNTS, the “one-hybrid fitness for binding parS DNA” value was ≤ 0.2.

Turning to SEHV, the “one-hybrid fitness for binding parS DNA” value is ≤ 0.2. On to RLMV, for which the “one-hybrid fitness for binding parS DNA” value was ≤ 0.2.

For the variant TMAV, the “one-hybrid fitness for binding parS DNA” value is ≤ 0.2. As to QAEE, the “one-hybrid fitness for binding parS DNA” value is ≤ 0.2.
